PTK2B oligo ant: antagonists of human Pyk2 oligomerization | 0.83% of 99,000 active | Q293 cells, Pyk2 FERM NanoBiT luminescence; stronger effect = lower value | Q14289 | z-score (the deposit names both 25 µM and 10 µM);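 active = Z-score of -3 or lower, scaled per plate to the spread of control and sample wells; inactive = z-score above -3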;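 also: negative z-score means lost luminescence so less FERM oligomerization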
Ec RNAP inh: blocks E. coli RNA polymerase transcription. P0A8V2. fluorescence transcription assay. inhibition, %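 (tested at 10 µM)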. 0.2% of 62,000 active; in the data active = inhibition above about 20%;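 also: 0% = enzyme without compound and 100% = no enzyme blank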
Mac1 fbg enh: increases human CD11b/CD18 adhesion to fibrinogen; P05107+P11215; K562 CD11b/CD18 adhesion to fibrinogen, ATPlite luminescence; activation, % at 10 µM; 0.07% of 93,000 active; AID 1499;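 active = 10 µM primary screen giving 50% or more activity, confirmed by 40% or more on retest at that dose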
Target sequence (P05107 whole entry, looked up, other chains not shown): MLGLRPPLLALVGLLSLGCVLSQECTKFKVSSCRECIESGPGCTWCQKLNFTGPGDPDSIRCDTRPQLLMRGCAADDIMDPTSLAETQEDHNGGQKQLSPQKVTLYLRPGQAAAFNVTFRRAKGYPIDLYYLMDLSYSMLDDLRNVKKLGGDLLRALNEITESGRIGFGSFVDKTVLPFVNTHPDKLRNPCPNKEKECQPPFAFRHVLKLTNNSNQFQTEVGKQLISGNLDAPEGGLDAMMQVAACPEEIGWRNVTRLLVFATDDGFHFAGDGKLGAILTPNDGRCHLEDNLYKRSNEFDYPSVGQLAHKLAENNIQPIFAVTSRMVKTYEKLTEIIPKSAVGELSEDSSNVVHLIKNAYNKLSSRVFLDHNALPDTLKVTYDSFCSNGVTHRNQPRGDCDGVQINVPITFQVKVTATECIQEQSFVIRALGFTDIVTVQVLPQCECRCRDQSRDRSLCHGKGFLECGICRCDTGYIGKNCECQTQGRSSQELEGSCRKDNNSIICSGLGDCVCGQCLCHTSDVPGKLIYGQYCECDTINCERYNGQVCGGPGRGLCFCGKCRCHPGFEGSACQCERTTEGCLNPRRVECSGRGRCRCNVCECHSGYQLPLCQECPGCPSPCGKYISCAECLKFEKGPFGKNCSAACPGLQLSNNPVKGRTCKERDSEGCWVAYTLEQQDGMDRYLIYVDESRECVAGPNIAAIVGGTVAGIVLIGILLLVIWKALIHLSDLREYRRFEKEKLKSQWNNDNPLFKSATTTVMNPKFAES
Cav3 T inh: blocks human Cav3.2 T-type calcium channel; Cav3.2-expressing cells, Fluo-4 calcium fluorescence FDSS; stronger effect = lower value; 4% of 100,000 active; AID 449739; B-score at 10 µM;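 active = single-dose well whose peak fluorescence ratio is a statistical outlier from its plate by either plate-standardised score or position-corrected B-score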
Mac1 fbg inh: inhibitors of human CD11b/CD18 binding to fibrinogen | 0.54% of 93,000 active | P05107+P11215 | K562 CD11b/CD18 adhesion to fibrinogen, ATPlite luminescence; Mn2+ added to activate the integrin | AID 1497 | inhibition, % at 10 µM;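 active = primary inhibition of 50% or more at 10 µM, then 40% or more on retest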
Active calls of the source: *; x = not tested or not shown. Shown are actives, neighbours in structure and some others; about 4.2% of the full set was active somewhere.

SMILES | PTK2B oligo ant | Ec RNAP inh | Mac1 fbg enh | Cav3 T inh | Mac1 fbg inh
CCOc1ccc(S(=O)(=O)Nc2cccc(Cl)c2)cc1 | -0.8 | 3 | x | -3.7* | x
CC(C)C[C@H](NC(=O)c1nc[nH]c1C(=O)N(C)Cc1ccccc1)C(=O)OC(C)(C)C | x | x | x | 0.0073 | x
COc1ccccc1CNC(=O)C(CC(C)C)NC(=O)C1CCC(C)CC1 (configuration not stated) | 0.04 | x | 1 | -5.8* | -9
Cc1ccc(C2CC2C(=O)NNC(=S)Nc2cccc(C)c2)cc1 (configuration not stated) | -0.1 | x | x | -8.7* | x
CC(C)(C)NC(=O)NC(=O)CSc1nnc(COc2ccccc2Cl)o1 | 0.97 | x | 1 | -6* | 10
O=C(Cc1ccc(S(=O)(=O)N2CCCC2)s1)Nc1nc2c(s1)CCCC2 | 0.6 | 7 | 56 | -3.8* | 15
CCOC(=O)C1=C(C)OC(N)=C(C#N)C1c1c(C)nn(-c2ccc(C)cc2)c1Cl (configuration not stated) | x | 5 | 2 | x | -26
Cc1ccc2cc(CN(Cc3nnnn3C3CCCCC3)CC3CCCO3)c(=O)[nH]c2c1 (configuration not stated) | -0.6 | 7 | 2 | -2.6* | 6
O=C1c2ccccc2C(Nc2ccc(F)c(Cl)c2)N1Cc1ccco1 (configuration not stated) | x | 6 | 3 | -6* | 6
O=C(CSc1ncc(C(F)(F)F)cc1Cl)N1CCN(S(=O)(=O)c2ccccc2)CC1 | -1.1 | 6 | 2 | -4.1* | -13
CCN(C(=O)Cc1ccc(Br)cc1)C1CCCCC1 | -1 | x | 4 | -4.4* | -6
O=C(Nc1ccccc1[N+](=O)[O-])c1cccnc1Cl | 2 | x | x | x | x
CCCC(C)NC(=O)COc1ccc(Sc2ccc(OCC(=O)NC(C)CCC)cc2)cc1 (configuration not stated) | x | x | -3 | x | 74
CCC(=O)Nc1nc(-c2ccccc2)ns1 | -0.23 | x | x | -0.018 | x
OCC#CCSc1nnc(-c2ccc(Br)cc2)o1 | 1.1 | 40* | 0 | -0.051 | -26
Cc1sc2ncnc(N(C)Cc3cccs3)c2c1C | -0.53 | x | 0 | -3.5 | 34
CCO[C@@H]1OC(C(=O)N2CCN(Cc3ccc4c(c3)OCO4)CC2)=C[C@H](C2CCCCC2)[C@H]1CCCO | x | x | x | -0.75 | x
CC(C)c1ccccc1NC(=O)COC(=O)Cc1ccsc1 | x | x | 0 | x | 11
CCCOc1ccc(N2C(=O)CC(N(CCc3ccc(OC)cc3)C(=O)c3cccc(F)c3)C2=O)cc1 (configuration not stated) | -0.79 | x | -3 | -4.6* | -8
O=C(Nc1ccccc1C(=O)NCCCn1ccnc1)c1ccccc1 | -0.3 | 21* | 1 | 0.2 | -6
FC(F)C(F)(F)C(F)(F)C(F)(F)c1cc(-c2ccccc2)n[nH]1 | -3.4* | x | -4 | -1.8 | 49
c1ccc(CCCNc2ncnc3nc[nH]c23)cc1 | x | 6 | -4 | 0.19 | 8
O=C1c2[nH]nc(-c3ccccc3O)c2C(c2cccc(O)c2)N1Cc1ccco1 (configuration not stated) | -2.5 | x | 7 | -5* | 11
OC12CCCCC1C(c1ccc3c(c1)OCO3)N(Cc1cccc(F)c1)CC2 (configuration not stated) | 0.96 | 7 | -1 | -2.4 | -8
O=C(N/N=C/c1ccc(Br)o1)/C(=C/c1ccc([N+](=O)[O-])cc1)NC(=O)c1ccccc1 | 0.64 | x | -2 | -4.9* | -16
SMILES | PTK2B oligo ant | Ec RNAP inh | Mac1 fbg enh | Cav3 T inh | Mac1 fbg inh
Cc1ccccc1NC(=O)N1CCCC(c2nc(-c3ccc(F)cc3)no2)C1 (configuration not stated) | 0.93 | -3 | -2 | -2 | 0
COc1ccccc1N=c1scc(-c2ccc3c(c2)NC(=O)CO3)n1CC1CCCO1 (configuration not stated) | 1.1 | 0 | 0 | -3.9* | 4
CCOC(=O)c1c(C)[nH]c(C)c1C(=O)COC(=O)c1cc2ccccc2cc1O | x | x | -4 | x | 62*
Cc1ccc(C(C(=O)NC2CCCCC2)N(CCC(C)C)C(=O)CNC(=O)c2ccco2)o1 (configuration not stated) | -0.52 | 5 | -3 | -4.7* | 3
COC(=O)C1=CN(C(C)C)C=C(C(=O)OC)C1c1cc(Br)c(OC)c(OC)c1 | -3.6* | x | x | -0.44 | x
Cn1cccc1Cc1nnc(SCC(=O)NC2CCCC2)n1-c1ccc(F)cc1 | x | 2 | -1 | 1.1 | 3
COC(=O)C(CC(=O)c1ccc(Cl)cc1)c1ccc(C(C)C)cc1 (configuration not stated) | -0.37 | x | 2 | x | 11
Fc1ccc2[nH]c3c(N4CCN(C5CCCCC5)CC4)ncnc3c2c1 | x | 9 | -1 | x | 12
COc1cc(-c2noc(CCCC(=O)NC3CCCCC3)n2)cc(OC)c1OC | 0.71 | x | -2 | 1 | 2
CCC(=O)N1CCN(CCN=Cc2c(O)n(C3CCCCC3)c(=O)n(C3CCCCC3)c2=O)CC1 | x | 3 | x | x | x
CCc1c(C#N)c(SCCC(=O)Nc2ccc(OC)cc2)nc2c1C(=O)CC(C)(C)C2 | -3.1* | x | 0 | -1.1 | 11
COc1c(C(O)CC(C)C)ccc2c1C(=O)OCc1cc(C)cc(O)c1O2 (configuration not stated) | x | x | x | -2.9 | x
COc1ccc(Cc2noc(COc3ccc(Cl)cc3)n2)cc1 | -0.05 | x | -3 | -2.6 | -10
Cc1csc(SCC(=O)NC23CC4CC(CC(C4)C2)C3)n1 | -0.93 | x | 0 | -0.34 | -33
Cc1nc(-c2ccc(Cl)cc2)sc1C1(C)CC(c2cccc(F)c2)=NO1 (configuration not stated) | x | x | x | -0.78 | x
O=S(=O)(c1ccc2ccccc2c1)N(CC(O)COCc1ccco1)c1ccccc1 (configuration not stated) | 0.41 | x | -1 | -5.1* | 23
CCOC(=O)N1CCN(C(=O)c2ccc3c(=O)n(Cc4ccccc4)c(=S)[nH]c3c2)CC1 | 2.3 | 10 | x | -2.8 | x
CC(C)Cc1nc(N2CCN(C(=O)C(C)C)CC2)c(C#N)c2c1CCC2 | -0.74 | 8 | -4 | -5.7* | 22
N#Cc1c(NCCN)nc(NCc2ccccc2)c2c1CCN(Cc1ccccc1)C2 | 0.33 | 1 | 8 | -1.2 | 29
O=S(=O)(Nc1nc2ccccc2nc1NCc1ccco1)c1ccc(Cl)cc1 | 0.65 | 8 | x | -4.8* | x
COc1ccc(/C=C/c2ccccc2)cc1[C@H]1[C@H]2C=CC[C@@H](C)[C@@H]2C(=O)N1Cc1ccccc1 | x | x | x | -1.6 | x
CC(C)(C)c1ccc(C(=O)NNc2cc(N3CCCCC3)nc(N3CCCCC3)n2)cc1 | -2.7 | x | -2 | -8.3* | 10
CCNc1nc(N)c(C(=C(C#N)C#N)c2ccccc2)s1 | -0.67 | x | x | 0.045 | x
COc1ccc(SCc2noc(C(=O)NC(C)C)c2C(=O)O)cc1 | x | x | x | 0.011 | x
CCN(CC)C(=O)c1sc(NC(=O)c2ccc(C)c([N+](=O)[O-])c2)c(C#N)c1C | 0.38 | x | -6 | x | 23
CSc1ccc(S(=O)(=O)NCc2ccccc2Cl)cc1 | 2 | 3 | 3 | -4* | 8
Cc1ccc(-n2nc(-c3cccs3)cc2C(=O)NCC2CCCO2)c(C)c1 (configuration not stated) | -1.8 | 19 | 6 | -4.4* | -16

Bioassay records (PubChem BioAssay)
